Data: the supplement of paper PMC5662767
Counter-ions that a name gives are not always drawn.

Test system: Drosophila S2 cl14 SmoIP sensor cells
Assay: normalized SmoIP GFP fluorescence (untreated unstimulated = 0%, untreated Hh-stimulated = 100%); higher = more Smo activation sensor fluorescence
Conditions: compound concentration: 2 uM, 24 h
[1] = stimulation: Hh conditioned medium (+Hh)
[2] = stimulation: mock conditioned medium (-Hh)
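Further: flow cytometry read-out as median GFP intensity of gated cells, compounds added 30 min before Hh-conditioned or mock medium, mock-treated cells serving as unstimulated baseline.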

Compound	normalized SmoIP GFP fluorescence [1]	normalized SmoIP GFP fluorescence [2]
C=C(C)[C@@H]1CC[C@]2(C(=O)O)CC[C@]3(C)[C@H](CC[C@@H]4[C@@]5(C)CC[C@H](O)C(C)(C)[C@@H]5CC[C@]43C)[C@@H]12 [betulinic-acid]	97%	-2.93%
CN1CCN(C(=O)c2cc3cc(Cl)ccc3[nH]2)CC1	101%	-2.71%
C=C[C@@]1(C)CC(=O)[C@]2(O)[C@@]3(C)[C@@H](O)CCC(C)(C)[C@@H]3[C@H](O)[C@H](OC(C)=O)[C@@]2(C)O1 [forskolin]	137%	-10%
CC(C)n1c(/C=C/[C@@H](O)C[C@@H](O)CC(=O)O)c(-c2ccc(F)cc2)c2ccccc21 [Fluvastatin-Sodium(Lescol]	78.2%	-7.6%
CN(C)CC(c1ccc(O)cc1)C1(O)CCCCC1 (stereo not given) [desvenlafaxine]	105%	-0.889%
COc1cc(F)c(C(C)C)cc1-c1ccc(C(F)(F)F)cc1CN1C(=O)O[C@H](c2cc(C(F)(F)F)cc(C(F)(F)F)c2)[C@@H]1C [anacetrapib-mk-0859]	146%	-8.59%
CC[C@H]1OC(=O)[C@H](C)[C@@H](O[C@H]2C[C@@](C)(OC)[C@@H](O)[C@H](C)O2)[C@H](C)[C@@H](O[C@@H]2O[C@H](C)C[C@H](N(C)C)[C@H]2O)[C@](C)(OC)C[C@@H](C)C(=O)[C@H](C)[C@@H](O)[C@]1(C)O [clarithromycin]	147%	-6.97%
O=c1cc(N2CCOCC2)oc2c(-c3ccccc3)cccc12	108%	-5.76%
COc1cc(CCc2cc(NC(=O)c3ccc(N4CC(C)NC(C)C4)cc3)n[nH]2)cc(OC)c1 (stereo not given)	114%	2.97%
N#CC1(c2ccc(NC(=O)c3cccnc3NCc3ccncc3)cc2)CCCC1 [Apatinib-YN968D1]	96.7%	-1.34%
CCCC(CCC)C(=O)O [Divalproex-sodium]	134%	-10.4%
CC(C)[C@H](O)C(=O)N[C@@H](C)C(=O)N[C@@H]1C(=O)N(C)CCc2ccccc21	98.8%	13.8%
O=C1C(=O)N(Cc2ccc(Cl)c(Cl)c2)c2ccccc21 [apoptosis-activator-2]	103%	-2.82%
CCOC(=O)[C@H](CCc1ccccc1)N[C@@H](C)C(=O)N1[C@@H](C(=O)O)C[C@@H]2CCC[C@@H]21 [Ramipril(Altace)]	137%	-16.3%
CCN1CCCC1CNC(=O)c1cc(S(=O)(=O)CC)c(N)cc1OC (stereo not given) [Amisulpride]	111%	3.51%
N[C@@H](CC(=O)N1CCn2c(nnc2C(F)(F)F)C1)Cc1cc(F)c(F)cc1F [Sitagliptin]	103%	-1.74%
CNCCc1ccccn1 [betahistine-dihydrochloride]	98.3%	-3.05%
CNC[C@H](O)c1cccc(O)c1 [Phenylephrine-hydrochloride]	108%	-14.9%
CC(C)C[C@H](NC(=O)[C@H](CCc1ccccc1)NC(=O)CN1CCOCC1)C(=O)N[C@@H](Cc1ccccc1)C(=O)N[C@@H](CC(C)C)C(=O)[C@@]1(C)CO1 [carfilzomib-pr-171]	80.7%	5.7%
Cc1[nH]nc2ccc(-c3cncc(OC[C@@H](N)Cc4ccccc4)c3)cc12	134%	8.54%
CC(C)C1CCC(C(=O)N[C@H](Cc2ccccc2)C(=O)O)CC1 (stereo not given in full) [Nateglinide(Starlix)]	110%	-4.71%
C[C@@]1(C(=O)Nc2ccc(F)nc2)CCCN1c1nc(Nc2cc(C3CC3)n[nH]2)c2cccn2n1	230%	60.9%
CNC(CC(=O)O)C(=O)O (stereo not drawn) [nmda-n-methyl-d-aspartic-acid]	101%	-3.16%
CN1CCC(=C2c3ccccc3CC(=O)c3sccc32)CC1 [ketotifen-fumarate-zaditor]	118%	-13.9%

Compound	normalized SmoIP GFP fluorescence [1]	normalized SmoIP GFP fluorescence [2]
Nc1ccc2ncnc(NCCc3ccc(Oc4ccccc4)cc3)c2c1	45.5%	39.1%
CC(=O)Oc1cc2c(s1)CCN(C(C(=O)C1CC1)c1ccccc1F)C2 (stereo not given) [Prasugrel]	107%	-2.42%
COc1cc(Nc2ncc(F)c(Nc3ccc4c(n3)NC(=O)C(C)(C)O4)n2)cc(OC)c1OC	112%	-1.11%
c1ccc2c(CCNc3ccc(Nc4ccncc4)cc3)c[nH]c2c1	106%	10.7%
CC(=O)O[C@]1(C(C)=O)CC[C@H]2[C@@H]3C[C@H](C)C4=CC(=O)CC[C@]4(C)[C@H]3CC[C@@]21C [Medroxyprogesterone-acetate]	116%	-1.83%
CC(=O)Nc1cccc(N2C(=O)N(C3CC3)C(=O)C3C(Nc4ccc(I)cc4F)N(C)C(=O)C(C)C32)c1 (stereo not given)	140%	-4.08%
Cc1c(OCC(F)(F)F)ccnc1C[S+]([O-])c1nc2ccccc2[nH]1 (stereo not given) [Lansoprazole]	104%	-1.13%
CCCCOc1c(C(=O)c2c(F)cc(C)cc2F)c[nH]c2nncc1-2	138%	-11.7%
CCOc1cc2ncc(C#N)c(Nc3ccc(F)c(Cl)c3)c2cc1NC(=O)/C=C/CN(C)C [Pelitinib]	197%	9.86%
Cc1cccc(-c2[nH]ncc2-c2ccc3ncccc3n2)n1 [repsox]	109%	-0.378%
CN1[C@@H]2CC[C@H]1C[C@@H](OC(c1ccccc1)c1ccccc1)C2 [benztropine-mesylate]	113%	-0.662%
Cc1ccc(N(CC2=NCCN2)c2cccc(O)c2)cc1 [phentolamine-mesilate]	128%	-15.3%
CC1=C(C(=O)OC(C)C)C(c2cccc([N+](=O)[O-])c2)C(C(=O)OC2CN(C(c3ccccc3)c3ccccc3)C2)=C(N)N1 (stereo not given) [azelnidipine]	111%	-1.23%
CC1CCc2cc(F)cc3c(=O)c(C(=O)O)cn1c23 (stereo not given) [flumequine]	106%	-3.79%
COC(=O)[C@H](c1ccccc1Cl)N1CCc2sccc2C1 [Clopidogrel-bisulfate]	113%	2.97%
NC(=O)[C@@H](CCC(F)(F)F)N(Cc1ccc(-c2ncon2)cc1F)S(=O)(=O)c1ccc(Cl)cc1	116%	0.489%
Cc1cc(-c2ncc(CC(=O)Nc3ccc(-c4cnccn4)cn3)cc2C)ccn1	130%	-1.23%
CCOC(=O)c1ccc(NC2CCCCC2)c(N)c1 [ferrostatin-1-fer-1]	116%	-3.05%
CN1CCN(c2ccc3nc(-c4c(N)c5c(F)cccc5[nH]c4=O)[nH]c3c2)CC1	63.2%	69.1%
COc1c(C)cnc(Cn2cnc3c(Cl)nc(N)nc32)c1C	121%	34.5%
CN1C(=O)C(Cc2c[nH]c3ccccc23)NC1=S (stereo not given) [necrostatin-1]	134%	-16.1%
CCN(CC)CCCCNc1ncc2cc(-c3cc(OC)cc(OC)c3)c(NC(=O)NC(C)(C)C)nc2n1	123%	8.79%
CC[C@H](CO)Nc1nc(NCc2ccccc2)c2ncn(C(C)C)c2n1 [Roscovitine]	121%	5.12%
CC(C)(C)Cn1c(N)nc2ccc(-c3[nH]c(C(C)(C)C)nc3-c3ccc(F)cc3)nc21	101%	1.35%

Compound	normalized SmoIP GFP fluorescence [1]	normalized SmoIP GFP fluorescence [2]
Cn1cc(-c2ccc3nnc(Sc4ccc5ncccc5c4)n3n2)cn1	96.1%	-1.88%
CCCSc1nc(N[C@@H]2C[C@H]2c2ccc(F)c(F)c2)c2nnn([C@@H]3C[C@H](OCCO)[C@@H](O)[C@H]3O)c2n1 [ticagrelor]	113%	-3.39%
COc1ccc([C@H]2CNC(=O)C2)cc1OC1CCCC1 [sRolipram]	102%	-4.08%
O=C(Nc1ccccc1)Nc1ccc(-c2ccc(C(=O)[C@@H]3CCC[C@H]3C(=O)O)cc2)cc1	128%	-11%
CC(=O)Oc1cc(C(F)(F)F)ccc1C(=O)O [triflusal]	111%	-4.58%
Cc1c(-c2ccccc2)oc2c(C(=O)OCCN3CCCCC3)cccc2c1=O [flavoxate-hcl]	106%	0.474%
O=C(Nc1c(Cl)cncc1Cl)c1ccc(OC(F)F)c(OCC2CC2)c1 [Roflumilast(Daxas)]	134%	-8.23%
O=C1NC(=O)/C(=C/c2ccc3c(c2)OC(F)(F)O3)S1	114%	7.01%
CN(C)CCC[C@@]1(c2ccc(F)cc2)OCc2cc(C#N)ccc21 [escitalopram-oxalate]	107%	-1.12%
CCCC(=O)Nc1ccc(OCC(O)CNC(C)C)c(C(C)=O)c1 (stereo not given) [acebutolol-hcl]	106%	-3.5%
COc1ccc(Cn2ccc3ccc(C(=O)NO)cc32)cc1	111%	-8.59%
CC(=O)c1cc([N+](=O)[O-])c(Sc2cccc(Cl)c2Cl)s1	108%	-4.24%
COc1cc2nc(N(C)CCCNC(=O)C3CCCO3)nc(N)c2cc1OC (stereo not given) [Alfuzosin-hydrochloride]	101%	-2.42%
CC(C)c1cc(-c2ccc(F)c3ccccc23)nc(N)n1	144%	-7.78%
C=CC(=O)Nc1cccc(Nc2nc(Nc3ccc(N4CCN(C(C)=O)CC4)cc3OC)ncc2C(F)(F)F)c1	61.9%	44%
FC(F)(F)c1ccc(/C=C/c2nc(COc3ccc(CCCCn4ccnn4)cc3)co2)cc1 [Mubritinib-TAK-165]	149%	-0.747%
CC(C)(C#N)c1cc(Cn2cncn2)cc(C(C)(C)C#N)c1 [Anastrozole]	109%	-2.96%
Cc1cc(F)c(Nc2ncnc3cc(OCc4ccccc4)ccc23)cc1O	104%	-3.39%
Cc1ccccc1C(=O)Nc1ccc(C(=O)N2CCCC(O)c3cc(Cl)ccc32)c(C)c1 (stereo not given)	111%	-6.61%
OC(CN1CCN(c2cccc(Cl)c2)CC1)C(c1ccccc1)c1ccccc1 (stereo not given)	109%	-4.89%
CCN(CC)CC#CCOC(=O)C(O)(c1ccccc1)C1CCCCC1 (stereo not given) [oxybutynin-chloride]	108%	-1.12%
COc1ccc2cccc(CCNC(C)=O)c2c1 [Agomelatine]	102%	5.66%
